Among the data in PubChem BioAssay AID686971 (National Center for Advancing Translational Sciences (NCATS), 2013) are Potency and activity, negative = toxicity values, retold here.

Out of some 360,000 compounds screened, about 7,500 (2.1%) were called active. Inconclusive results (about 8%) are left out. Calls follow the shape of the dose curve; as a rule, active = well fitted cell-killing curve with a large enough effect; inconclusive = small, poorly fitted or top-dose-only effect, or effect the other way, or another doubt; inactive = no such curve, though single readings can be large or run the other way. The list comes from a sample in which actives are over-represented; it also holds similar structures and randomly drawn compounds. A call without a number means that no potency is given here. A structure can be active in one record and inactive in another.
Potency is read from the fitted curve at half-maximal effect.

The test can be described thus: qHTS for induction of synthetic lethality in tumor cells producing 2HG: qHTS for the HT-1080-IDH1KD cell line. As to conditions: HT-1080 IDH1 knockdown viability, ATP luminescence, 48 h; series mostly up to 46.1 µM. The source says: Unbiased genomic sequencing for 22 glioma genomes found recurrent mutation of IDH1 on chromosome 2q33, a gene encoding the cytosolic isoform of IIDH1 associated with the tri-carboxylic acid cycle (TCA) that catalyzes the oxidative decarboxylation of isocitrate, yielding alpha-ketoglutarate and CO2 via NADP+ to NADPH conversion. Subsequent studies confirmed the recurrent IDH mutations in up to 70% of secondary gliomas and in 10% of AML cases. In addition, the somatic mutation of cancer-associated IDH1 is a point mutation resulting in various amino-acid substituents at Arginine132 (IDH1 R132), a key residue found in the enzyme's active site that when mutated, results in the loss-of-function in metabolizing isocitrate but confers a gain-of-function to produce the oncometabolite 2-hydroxyglutarate (2HG). This in effect defines IDH1 as an oncogene and provides an extraordinary opportunity to discover chemical probes against mutant IDH1 that may translate into much needed new therapies for glioma and AML patients.
This assay aims to perform a synthetic-lethal screen for chemical probes specific for 2HG-producing tumor cells using matched paired cell lines (1) HT-1080-NT fibrosarcoma cell line that overproduces 2HG and (2) HT-1080-IDH1KD cell line which has IDH1 expression knocked-down. Desirable compounds are toxic to the NT fibrosarcoma cell line but not to the IDH1KD cell line. The data in this AID corresponds to the results of the qHTS against the HT-1080 IDH1KD cell line.
[1] Dang L, Jin S, Su SM. IDH mutations in glioma and acute myeloid leukemia. Trends of Mol Med. 2010; 16(9): 387-97.
[2] Dang L et al. Cancer-associated IDH1 mutations produce 2-hydroxyglutarate. Nature. 2010; 465(7300):966.
Molecular Libraries Probe Production Centers Network [MLPCN]
NIH Chemical Genomics Center [NCGC]
Assay Submitter (PI): Lenny Dang Ph.D., Agios Pharmaceuticals
Suspensions of trypsinized HT-1080-IDH1KD cells were dispensed into white, tissue culture-treated, solid 1536-well plates at 5uL/well (750 cells/well final concentration) in RPMI medium supplemented with 5% FBS. Plates were incubated at 37 degrees C for 2 hours, after which 23 nL of compounds or DMSO were delivered to each well using a pin tool. Plates were then incubated at 37 degrees C for an additional 48 hours. CellTiter-Glo viability reagent (Promega) was dispensed into wells (2.5uL/well) and incubated at room temperature for 10 minutes. The plates were measured on a PerkinElmer ViewLux plate reader for luminescent signal (clear filter, 1 sec exp.). DMSO-treated control wells and media-only (no cells) control wells were used to normalize %Activity of identified toxic compounds; DMSO-treated wells corresponded to 0%Activity (100% viability), while media-only controls were used to normalize 100%Activity (0% viability). To minimize variability between cell lines, both HT-1080-NT and HT-1080-IDH1KD lines were dispensed and treated with identical compound series in single batches.
Concentration-response curves were fitted to the signals arising from the resulting luminescence. The concentration-effect curves were then classified based on curve quality (r2), response magnitude and degree of measured activity, and compounds were subsequently categorized based on their curve class.
As to `CC(=O)OC1C2(CC3N4C(=O)C5(CO)SSC4(CC31O)C(=O)N5C)OC(C)C(C)(C)C2=O` (stereo not given), the Potency was 0.58 µM (active).
Regarding `C[C@]12CCC3C(CC[C@H]4[C@H](O)[C@H](O)CC[C@]34C)C1CC[C@@H]2O` (stereo not given in full), the Potency entry is “inactive”.
Same read-out and setting: under `CSCCC(c1nnnn1C(C)(C)C)N1CCC(n2c(=O)[nH]c3ccccc32)CC1` (stereo not given) stands “inactive”.
Regarding `CCC(C)(O)C(=O)OC1C(=O)OC2CC3C(C)=CC(=O)C(O)C3(C)C3C4(O)OCC23C1C(C)C4O` (stereo not given), the Potency is 0.0411 µM (active).
On the same count and under the same terms, under `CCN1CC2C3CCC(C)(O3)C2C1` (stereo not given) stands “inactive”; under `C[C@]12CCC3C(CC[C@H]4[C@H](O)[C@H](O)CC[C@]34C)C1CCC2=O` (stereo not given in full), “inactive”; under `O=[N+]([O-])c1ccc(Cl)c(Cl)c1`, “inactive”.
Same read-out and setting: the figure for `CCOc1ccc(-c2cc(C)[n+](CCN(CC)CC)c(-c3ccc(OCC)cc3)c2)cc1` is 5.17 µM (active).
In the case of `Cc1ccc(C2CN(C)CC2C(=O)c2ccc(F)cc2)cc1` (stereo not given), the Potency entry was “inactive”.
Consider `CCN(CC)CCOC(=O)c1cc2cc(COC)ccc2o1`, for which the Potency result was “inactive”.
On to `C[C@H]1CN([C@@H](C)CO)C(=O)CCCn2nncc2CO[C@H]1CN(C)C(=O)Oc1cccc2ccccc12`, for which the Potency entry is “inactive”.
Same read-out and setting: under `Oc1cc2c(cc1O)CN(C(=S)NCCc1ccc(Cl)cc1)CCC2` stands “inactive”.
Still for that read-out and setting: under `S=C(NCCc1ccccc1)N1Cc2cc(N3CCOCC3)ccc2-n2nncc2C1` stands “inactive”; under `COc1cc(C(=O)N2Cc3ccc(Br)cc3-n3nncc3C2)cc(OC)c1OC`, “inactive”.
On the same count and under the same terms, the entry for `COc1ccc(C2C=C(C)Oc3c2c(=O)oc2ccccc32)cc1OC` (stereo not given) is “inactive”.
As for `COC(=O)C1=C(c2ccc(C(C)=O)cc2)C[C@@H]2CC[C@H]1N2C(=O)NCCNC(C)=O`, the Potency entry is “inactive”.
Same read-out and setting: the entry for `CC(=O)Cc1ccc(OC(C)C)cc1` is “inactive”; for `CCOC(=O)CC(SP1(=S)OCC2(CCCCO2)C(C2CCCCO2)O1)C(=O)OCC` (stereo not given) it is “inactive”.
Consider `CCOC(=O)[C@]12Cc3cc(OC)ccc3[C@H]1N(C(C)C)C(=O)c1ccccc12`, for which the Potency is 16.4 µM (active).
The same measure, in the same setting: the figure for `CCCCCCCCCCCCn1ccc(=N)cc1` is 1.84 µM (active); for `CCn1cc(CN2CCCC(C(=O)c3cccc(C(F)(F)F)c3)C2)cn1` (stereo not given) it is “inactive”; for `C[C@]12CCC3C(CC[C@H]4C[C@@H](O)CC[C@]34C)C1C[C@@H](O)[C@H]2O` (stereo not given in full) it is “inactive”.
As for `COC(=O)C[C@H]1CC[C@H]2NC[C@@H](O)COC[C@@H]2O1`, the Potency result was “inactive”.
For `CC(C)n1c(=O)c(C=Nc2ccc(Br)cc2)c(O)n(Cc2ccco2)c1=O`, the Potency entry is “inactive”.
`C[C@]12CCC3C(CC[C@H]4C[C@@H](O)CC[C@]34C)C1CC[C@@H]2O` (stereo not given in full): the Potency entry was “inactive”.
For `CCN1C(=O)C(=Cc2c(C)n(CC(=O)NCC3CCCO3)c3ccccc23)C(=O)N(CC)C1=S` (stereo not given), the Potency result was “inactive”.
On the same count and under the same terms, under `CNC(=O)O/N=C(\N)Cc1csc2ccc(Cl)cc12` stands 20.6 µM (active).
With `COc1ccc2c(c1)NP(=S)(c1ccccc1)N2` (stereo not given), the Potency entry is “inactive”.
In the case of `Fc1ccc(N2CCN(Cc3ccc4c(c3)OCO4)CC2)cc1`, the Potency result is “inactive”.
Still for that read-out and setting: the entry for `CC1([N+](=O)[O-])COP(=O)(Nc2ccc(F)cc2)OC1` (stereo not given) is “inactive”; for `CC(=O)NCC1=C(c2ccc3ccccc3c2)C[C@@H]2CC[C@H]1N2Cc1ccco1` it is “inactive”.
Still for that read-out and setting: the figure for `COC1C(O)C(C)OC(OC2CCC3(C=O)C(CCC4C3CCC3(C)C(C5=CC(=O)OC5)CCC43O)C2)C1O` (stereo not given) is 0.0184 µM (active); for `CCN1C(=O)NC(=O)C2(CCCC2)C1=O` it is “inactive”; for `Cc1cc(C)c2c(c1)NP(=S)(c1ccccc1)N2` (stereo not given) it is “inactive”.
Turning to `CC=C(C)C(=O)OC1CCN2CC=C(COC(=O)C(O)(C(C)OC)C(C)(C)O)C12` (stereo not given), the Potency result was “inactive”.
Turning to `CN1C2C=C(N(C(=O)c3ccc(Cl)cc3)c3ccccc3)CC1CC2` (stereo not given), the activity, negative = toxicity is -4% [at 9.24 µM] (inactive).
With `CC(C)CN1Cc2cc(N3CCCCC3)ccc2-n2nncc2C1`, the Potency result was “inactive”.
In the case of `Cc1cc(-c2ccc(N)c(C)c2)ccc1N`, the Potency result is “inactive”.
On the same count and under the same terms, the entry for `CC1CCCN1CCC(C(N)=O)(c1ccccc1)c1ccccc1` (stereo not given) is “inactive”.
On to `COc1cccc(OC)c1C(=O)NC(=S)N1C[C@H]2C[C@H](C1)c1cccc(=O)n1C2`, for which the Potency entry was “inactive”.
`CC(=NCc1ccc2c(c1)OCO2)c1c(O)[nH]c(=O)[nH]c1=O`: the Potency is 20.6 µM (active).
Still for that read-out and setting: the entry for `CCC(=O)OC(Cc1ccccc1)(c1ccccc1)C(C)CN(C)C` (stereo not given) is “inactive”.
The same measure, in the same setting: under `C[C@H]1CN([C@@H](C)CO)C(=O)CCCn2nncc2CO[C@H]1CN(C)C(=O)Oc1ccccc1` stands “inactive”.
The same measure, in the same setting: the entry for `CC(=O)C1(O)CCC2C3CCC4=C(Cl)C(=O)CCC4(C)C3CCC21C` (stereo not given) is “inactive”; for `O=C1C2CCN(CC2)C1(CO)CO` it is “inactive”.
As for `c1cc2c(cc1CCNC1CCCCCC1)OCO2`, the Potency entry was “inactive”.
Still for that read-out and setting: the entry for `CCCOC(=O)C1C2c3ccccc3C(c3ccccc32)C1C(=O)O` (stereo not given) is “inactive”; for `C[C@]12CC[C@H](O)C[C@H]1CC[C@@H]1C2CC[C@]2(C)[C@@H](C3=CC(=O)OC3)[C@@H](O)C[C@]12O` (stereo not given in full) it is 3.66 µM (active); for `CSc1ccc(C(=O)C2CCCN(Cc3ccn[nH]3)C2)cc1` (stereo not given) it is “inactive”.
The same measure, in the same setting: under `O=C1NC(=O)C(CCOc2ccccc2)(CCc2ccccc2)C(=O)N1` stands “inactive”.
Still for that read-out and setting: the entry for `Cc1ccc(-c2nc3ccccc3c(=O)n2-c2ccc(Br)cn2)cc1` is “inactive”; for `O=C1C2(Cl)C3(Cl)C4(Cl)C(Cl)(Cl)C5(Cl)C3(Cl)C1(Cl)C5(Cl)C24Cl` (stereo not given) it is 16.4 µM (active).
With `CCC1(CC(C)c2ccccc2)C(=O)NC(=O)NC1=O` (stereo not given), the Potency result was “inactive”.
Still for that read-out and setting: under `CCOC(=O)[C@]12Cc3ccccc3[C@H]1N(C1CCCCC1)C(=O)c1cc(OC)ccc12` stands 3.26 µM (active).
In the case of `COC(=O)N1C(c2ccccc2)C1c1ccccc1` (stereo not given), the Potency entry is “inactive”.
